Records with an inconclusive call do not appear. Where a call stands in place of a potency, no number is given. Active and inactive are the calls of the source. Unless noted, calls follow the shape of the dose curve; as a rule, active = well fitted curve in the direction sought with a large enough effect in the repeat runs; inconclusive = weak or mixed curves; inactive = no such curve, though single readings can be large; an effect the other way counts as inactive or inconclusive.
Experiments:
[1] = qHTS assay for small molecules that induce genotoxicity in human embryonic kidney cells expressing luciferase-tagged ATAD5 (AID 651632); also: nearly all actives have a fitted effect of over 15% in size; also: potency is read from the fitted curve at half-maximal effect
Procedure, shortened: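 A rise in luciferase signal from ATAD5-tagged HEK293T cells marks genetic stress. Cells were exposed to compounds for 16 hr at 37C, 5% CO2, then luciferase was quantified after a 30 min room-temperature incubation with Amplite.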

[2] = qHTS assay for small molecule agonists of the p53 signaling pathway - cell viability (AID 651633; calls by dose curve;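 also: p53RE-bla HCT reporter cells with a stable beta-lactamase p53 reporter; series mostly up to about 83 µM; nearly all actives have a fitted effect of over 30% in size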)
Procedure, shortened: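 p53RE-bla cells, seeded at 4,000 per well and rested 5 h at 37 C/5% CO2, received compounds in DMSO for 16 h at 37 C. CellTiter-Glo was then added, and luminescence was read after 30 min at room temperature to gauge cytotoxicity.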

[3] = qHTS assay for small molecules that induce genotoxicity in human embryonic kidney cells expressing luciferase-tagged ATAD5 - cell viability (AID 651634; calls by dose curve; also: nearly all actives have a fitted effect of over 25% in size)
Procedure, shortened: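 Cytotoxicity counter-readout: after 15.5 hr compound treatment at 37C, live-cell protease activity in ATAD5-luciferase HEK293T cells measured by CellTiter-Fluor fluorescence, 30 min development at 37C.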

[4] = qHTS assay for small molecule disruptors of the mitochondrial membrane potential - cell viability (AID 720634; calls by dose curve; also: nearly all actives have a fitted effect of over 20% in size; also: potency is read from the fitted curve at half-maximal effect)
Procedure, shortened: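 Cytotoxicity was quantified from ATP content by CellTiter-Glo luminescence in the same wells as the MMP dye read-out. HepG2 (2,000 cells/well) were plated overnight and exposed to compounds for 1 hr at 37 C.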

[5] = qHTS assay to test for compound auto fluorescence at 590 nm (red) in HepG2 cells (AID 720674)
Procedure, shortened: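 Intrinsic compound fluorescence in the red window (Ex/Em 540/590 nm) is measured in attached HepG2 cells exposed for 1 hr, DMSO vehicle as baseline, benchmarked to Rose Bengal sodium.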

[6] = qHTS assay to test for compound auto fluorescence at 535 nm (green) in HepG2 cells (AID 720675)
[7] = qHTS assay to test for compound auto fluorescence at 460 nm (blue) in HEK293 cells (AID 720678)
Procedure, shortened: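 Blue-channel (Ex/Em 405/460 nm) intensity measured in HEK293 cultures after overnight compound exposure at 37C; signal expressed relative to triamterene. Cells plated 2,000 per well in 10% dialyzed FBS medium and allowed 4-5 hr to attach.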

[8] = qHTS assay to test for compound auto fluorescence at 590 nm (red) in HEK293 cells (AID 720679)
Procedure, shortened: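 Red-channel autofluorescence (Ex/Em 540/590 nm; Rose Bengal sodium reference) was measured after overnight 37C, 5% CO2 exposure of attached HEK293 cells, 2,000 per well in medium with 10% dialyzed FBS.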

[9] = qHTS assay to test for compound auto fluorescence at 535 nm (green) in HEK293 cells (AID 720680)
[10] = qHTS assay to test for compound auto fluorescence at 460 nm (blue) in HEK293 cell free culture (AID 720681)
Procedure, shortened: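 Test compounds were pinned into cell-free culture medium (DMEM with 10% FBS) and fluorescence was read directly at Ex/Em 405/460 nm. Signals were expressed as fluorescence equivalents of triamterene, with DMSO vehicle as control.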

[11] = qHTS assay to test for compound auto fluorescence at 535 nm (green) in HEK293 cell free culture (AID 720682)
Procedure, shortened: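 Each library compound, or DMSO control, is added by pintool to medium alone, comprising DMEM and 10% FBS. Emission at 535 nm following 485 nm excitation is quantified against fluorescein.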

[12] = qHTS assay to test for compound auto fluorescence at 590 nm (red) in HEK293 cell free culture (AID 720683)
Procedure, shortened: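 Tox21 10K library compounds were pinned into cell-free DMEM with 10% FBS and fluorescence was read at excitation 540 nm. Activity is expressed as Rose Bengal sodium equivalency.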

[13] = qHTS assay to test for compound auto fluorescence at 590 nm (red) in HepG2 cell free culture (AID 720684)
Procedure, shortened: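 Ex 540 / Em 590 nm read of compound in cell-free MEM (10% FBS). Rose Bengal sodium reference.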

[14] = qHTS assay to test for compound auto fluorescence at 460 nm (blue) in HepG2 cell free culture (AID 720685)
Procedure, shortened: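 Cell-free plates of MEM plus 10% FBS received 23 nL compound or DMSO vehicle; blue-channel (405/460 nm) intensity scored against triamterene as reference fluorophore.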

[15] = qHTS assay to test for compound auto fluorescence at 535 nm (green) in HepG2 cell free culture (AID 720686)
[16] = qHTS assay to test for compound auto fluorescence at 460 nm (blue) in HepG2 cells (AID 720687)
Procedure, shortened: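 Cells (2,000/well in MEM with 10% FBS) attached overnight at 37 C, then were exposed to compound or DMSO for 1 hr at 37 C, 5% CO2. Fluorescence read at Ex/Em 405/460 nm, expressed as triamterene-equivalent signal.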

[17] = biological target: Glucocorticoid receptor (Homo sapiens) (UniProt P04150); assay: qHTS assay to identify small molecule agonists of the glucocorticoid receptor (GR) signaling pathway (AID 720691; active = well fitted activation curve with a large enough effect in the signal ratio in the repeat runs, not every such curve was filed as active; the % refers to the signal ratio)
Sequence of Glucocorticoid receptor (Homo sapiens) (P04150 whole entry, looked up): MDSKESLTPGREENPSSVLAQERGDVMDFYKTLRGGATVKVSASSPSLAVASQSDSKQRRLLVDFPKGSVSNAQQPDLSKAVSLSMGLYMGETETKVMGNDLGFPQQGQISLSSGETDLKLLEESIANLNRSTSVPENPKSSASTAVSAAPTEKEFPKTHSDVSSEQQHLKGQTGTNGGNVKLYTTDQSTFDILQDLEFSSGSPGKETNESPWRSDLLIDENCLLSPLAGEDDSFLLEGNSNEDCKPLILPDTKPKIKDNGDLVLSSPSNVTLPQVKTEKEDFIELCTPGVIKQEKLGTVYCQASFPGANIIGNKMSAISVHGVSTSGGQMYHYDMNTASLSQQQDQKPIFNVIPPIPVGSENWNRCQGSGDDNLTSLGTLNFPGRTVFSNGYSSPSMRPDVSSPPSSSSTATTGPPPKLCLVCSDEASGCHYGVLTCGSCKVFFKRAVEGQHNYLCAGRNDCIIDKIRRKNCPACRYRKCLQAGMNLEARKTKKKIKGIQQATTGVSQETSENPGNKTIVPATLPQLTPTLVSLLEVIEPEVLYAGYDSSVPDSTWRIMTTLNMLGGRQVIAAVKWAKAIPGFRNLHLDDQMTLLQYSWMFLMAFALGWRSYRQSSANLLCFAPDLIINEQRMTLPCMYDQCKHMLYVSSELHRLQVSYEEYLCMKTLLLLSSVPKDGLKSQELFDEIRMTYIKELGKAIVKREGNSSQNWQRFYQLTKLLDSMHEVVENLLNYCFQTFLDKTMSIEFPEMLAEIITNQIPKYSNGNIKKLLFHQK
Procedure, shortened: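 Agonist-mode qHTS in HeLa cells stably expressing a glucocorticoid-response-element beta-lactamase reporter. Fluorescence intensity read with FRET substrate (2 h, room temperature) after 18 h compound treatment at 37 C.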

[18] = biological target: Glucocorticoid receptor (Homo sapiens) (UniProt P04150); assay: qHTS assay to identify small molecule antagonists of the glucocorticoid receptor (GR) signaling pathway (AID 720692; active = well fitted inhibition curve with a large enough effect in the signal ratio in the repeat runs, not every such curve was filed as active; the % refers to the signal ratio; also: potency is read from the fitted curve at half-maximal effect)
Procedure, shortened: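 Inhibition of dexamethasone-driven (5 nM final) beta-lactamase expression was measured in GRE-reporter HeLa cells over 18 h at 37C. Fluorescence was read after 2 h with the B/G FRET substrate at room temperature.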

[19] = qHTS assay for small molecule disruptors of the mitochondrial membrane potential (AID 720635); also: potency is read from the fitted curve at half-maximal effect
Procedure, shortened: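 HepG2 cells (2,000/well) attached overnight at 37C, then took compound for 1 hr at 37C, 5% CO2. Mito-MPS dye was added for 30 min; fluorescence was read at 490/535 nm (monomers) and 540/590 nm (aggregates).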

[20] = qHTS assay for small molecule agonists of the p53 signaling pathway (AID 651631; calls by dose curve; also: nearly all actives have a fitted effect of over 15% in size)
Procedure, shortened: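 Beta-lactamase reporter activity under p53 response elements was quantified in HCT-116 cells by FRET fluorescence, following 16 h incubation with test compounds at 37 °C and 2 h substrate development at room temperature.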

| Structure (SMILES) | Potency [1] | Potency [2] | Potency [3] | Potency [4] | outcome [5] | outcome [6] | outcome [7] | outcome [8] | outcome [9] | outcome [10] | outcome [11] | outcome [12] | outcome [13] | outcome [14] | outcome [15] | outcome [16] | outcome [17] | Potency [18] | Potency [19] | Potency [20] |
| --- | --- | --- | --- | --- | --- | --- | --- | --- | --- | --- | --- | --- | --- | --- | --- | --- | --- | --- | --- | --- |
| C[N+](C)=CCl | inactive | inactive | inactive | inactive | inactive | inactive | inactive | inactive | inactive | inactive | inactive | inactive | inactive | inactive | inactive | inactive | inactive |  |  |  |
| CCCCOC(=O)c1ccccc1N | inactive | inactive | inactive | inactive |  | inactive | inactive | inactive | inactive | inactive | inactive | inactive | inactive | inactive | inactive | inactive | inactive | inactive |  |  |
| O=C1OC(c2ccc(O)c(S(=O)(=O)O)c2)(c2ccc(O)c(S(=O)(=O)O)c2)c2c(Br)c(Br)c(Br)c(Br)c21 | inactive | inactive | inactive | inactive | inactive | inactive | inactive | inactive | inactive | inactive | inactive | inactive | inactive | inactive | inactive | inactive | inactive |  |  |  |
| CCOP(=O)(OCC)OP(=O)(OCC)OCC | inactive | inactive | inactive | inactive | inactive | inactive | inactive | inactive | inactive | inactive | inactive | inactive |  | inactive | inactive |  |  |  |  |  |
| O=[N+]([O-])c1cc(Cl)c(Cl)c(Cl)c1 | inactive | inactive | inactive | inactive | inactive | inactive | inactive | inactive | inactive | inactive | inactive | inactive | inactive | inactive | inactive | inactive |  |  |  |  |
| COc1cc(OC)nc(NC(=O)NS(=O)(=O)c2ncccc2C(=O)N(C)C)n1 | inactive | inactive | inactive | inactive | inactive | inactive | inactive | inactive | inactive | inactive | inactive | inactive | inactive | inactive | inactive | inactive | inactive |  |  |  |
| COc1ncc(F)c2nc(S(=O)(=O)Nc3c(F)cccc3F)nn12 | inactive | inactive | inactive | inactive |  | inactive | inactive | inactive | inactive | inactive | inactive |  | inactive | inactive | inactive | inactive | inactive | inactive |  |  |
| CCN(CC)C(C)C(=O)c1ccccc1 (stereo not drawn) | inactive | inactive | inactive |  |  | inactive | inactive | inactive | inactive | inactive | inactive | inactive |  | inactive | inactive |  |  |  | inactive |  |
| Cc1ncsc1CCCl | inactive | inactive | inactive |  | inactive | inactive | inactive | inactive | inactive | inactive | inactive | inactive | inactive | inactive | inactive | inactive | inactive |  |  |  |
| CC1(C)C(=O)NC(=O)NC1=O | inactive | inactive | inactive |  | inactive | inactive | inactive | inactive | inactive | inactive | inactive | inactive | inactive | inactive | inactive | inactive |  | inactive |  |  |
| O=[N+]([O-])c1cccc(O)c1 | inactive | inactive | inactive | inactive | inactive | inactive | inactive | inactive | inactive | inactive | inactive | inactive |  | inactive | inactive |  |  |  | 43.4 µM (active) |  |
| CC1(C)COP(Oc2ccccc2)OC1 | inactive | inactive | inactive | inactive | inactive | inactive | inactive | inactive | inactive |  | inactive | inactive | inactive | inactive | inactive | inactive | inactive |  |  |  |
| Oc1c(Cl)cccc1Cl | inactive | inactive | inactive | inactive |  | inactive | inactive | inactive | inactive | inactive | inactive | inactive | inactive | inactive | inactive | inactive |  |  | inactive |  |
| Nc1cc2c3c(c1)C(c1ccccc1)=N[C@@H](NC(=O)c1cccnc1)C(=O)N3CC2 | inactive | inactive | inactive | inactive | inactive | inactive | inactive | inactive | inactive | inactive |  | inactive |  | inactive | inactive | inactive | inactive | inactive |  |  |
| OCCBr | inactive | inactive | inactive |  | inactive | inactive | inactive | inactive | inactive | inactive | inactive | inactive | inactive | inactive | inactive |  | inactive |  | inactive |  |
| CNC(=O)Oc1c(C(C)(C)C)cc(C)cc1C(C)(C)C | inactive | inactive | inactive | inactive | inactive | inactive | inactive | inactive | inactive | inactive |  |  | inactive | inactive | inactive | inactive |  |  |  |  |
| c1coc(-c2nc3ccccc3[nH]2)c1 |  |  | inactive |  |  | inactive | inactive | inactive | inactive | inactive | inactive | inactive | inactive | inactive | inactive | inactive | inactive | inactive |  | inactive |
| CC(C)CC#N | inactive | inactive | inactive | inactive | inactive | inactive | inactive | inactive | inactive | inactive |  | inactive |  | inactive | inactive | inactive | inactive | inactive | inactive |  |
| Cc1ncc2n1-c1ccc(Cl)cc1C(c1ccccc1F)=NC2 | 26.6 µM (active) | inactive | inactive | inactive | inactive | inactive | inactive | inactive | inactive | inactive | inactive |  |  | inactive | inactive | inactive | inactive | 16.9 µM (active) |  |  |
| CC(Oc1ccc(Oc2ncc(C(F)(F)F)cc2Cl)cc1)C(=O)O (stereo not drawn) | inactive | inactive | inactive |  | inactive | inactive | inactive | inactive | inactive | inactive | inactive | inactive | inactive | inactive | inactive | inactive |  |  |  |  |
| O=C(Nc1ccccc1)N(Cc1ccc(Cl)cc1)C1CCCC1 | inactive | inactive |  | 61.1 µM (active) | inactive | inactive | inactive | inactive | inactive | inactive |  | inactive | inactive | inactive | inactive | inactive | inactive |  |  |  |
| O=C1OC(=O)C2C1C1(Cl)C(Cl)=C(Cl)C2(Cl)C1(Cl)Cl (stereo not drawn) | inactive |  | inactive | inactive | inactive | inactive | inactive | inactive | inactive | inactive | inactive | inactive | inactive | inactive | inactive | inactive | inactive |  |  |  |
| O=C(O)C(Br)CBr (stereo not drawn) |  | inactive | inactive | inactive | inactive | inactive | inactive | inactive | inactive | inactive |  | inactive | inactive | inactive | inactive | inactive | inactive | inactive | inactive |  |
| ClC(Cl)Br | inactive | inactive |  | inactive | inactive | inactive | inactive | inactive | inactive | inactive | inactive | inactive | inactive | inactive | inactive | inactive |  |  | inactive |  |
| CC(=O)C(Cl)Cl | inactive | inactive | inactive |  | inactive | inactive | inactive | inactive | inactive | inactive |  | inactive | inactive | inactive | inactive |  | inactive | inactive |  |  |
| CC1(C(=O)Nc2ccc(O)c(Cl)c2Cl)CCCCC1 | inactive | inactive |  |  | inactive | inactive | inactive | inactive | inactive | inactive | inactive | inactive | inactive | inactive | inactive | inactive |  |  |  |  |

From PubChem BioAssay (Tox21)
